The source of these data is PubChem BioAssay AID588342 (National Center for Advancing Translational Sciences (NCATS), 2011).

The whole screen tested about 360,000 compounds, of which about 25,000 (6.9%) were called active. Not shown: some 9% with an inconclusive outcome. Calls follow the shape of the dose curve; as a rule, active = well fitted inhibition curve with a large enough effect; inconclusive = small, poorly fitted or top-dose-only effect; inactive = flat fitted curve, though single readings scatter. The entries come from a sample that favours actives as a whole. Entries that show only a call come without a potency.

For the assay, the target named is Luciferin 4-monooxygenase (Photinus pyralis) (UniProt P08659). Put plainly: qHTS profiling assay for firefly luciferase inhibitor/activator using purifed enzyme and Km concentrations of substrates (counterscreen for miR-21 project). Also: nearly all actives have a fitted effect of over 55% in size. The following applies: purified FLuc, luminescence inhibition; series mostly up to 57.5 µM. The text has this: MLPCN Grant: 1 R21 NS059478-01 (miR-21 grant) Assay Provider: NCGC NCGC Assay Overview: Firefly (Photinus pyralis) luciferase is one of the most commonly used transcriptional reporters for a number of reasons. It is considered one of the more dynamically responsive reporters -that is, responsive to changes in reporter transcription - as it requires no post-translational modifications and is enzymatically active directly after protein synthesis (Wood, 1998). Additionally, the half-life of the luciferase protein is short relative to other reporter-gene products (Wood, 1995). Whereas reporters with long half-lives potentially allow for increased signal due to accumulation of reporter-gene product, once accumulated in the cell, dynamic changes in reporter-gene expression may be difficult to detect(Fan and Wood, 2007; Almond et al., 2004). It has been shown that wild-type P. pyralis luciferase has a half-life of approximately […] hours in mammalian cells (Thompson et al., 1991). Firefly luciferase reporter-gene assays are also generally considered one of the most sensitive assay types (Wood, 1995; Wood, 1998). Although light produced in a bioluminescence reaction is of lower intensity than that produced during fluorescence emission, this is offset by little to no background light inherent to luminescent assays. Thus the luciferase reporter can be expressed at much lower levels than fluorescent proteins while still providing robust signal. # However, it was initially observed, in 1991, by Thompson et al., that compounds that resemble the substrates of firefly luciferase (FLuc) can act as competitive inhibitors of the enzyme, and that these compounds, upon interaction with luciferase in the cell, can actually stabilize the protein and increase its half-life. Accumulated intracellular FLuc protein can be measured as an increase in luminescence signal, upon addition of detection reagents (which contain high concentrations of FLuc substrates) commonly used in high-throughput screening. In cell-based reporter gene assays that use FLuc as the reporter gene to quantitate the potential influence of a given compound against the target biology, this apparent increase in luminescence can mistakenly be interpreted as identification of a compound that is active against the target of interest. This is the case for the miR-21 FLuc reporter gene assay used to identify inhibitors of the miR-21 pathway (PubChem AID 2289) - compounds of interest will inhibit miR-21 biogenesis/expression or activity, and are identified by causing an increase in luminescence, due to increased FLuc translation. However, FLuc inhibitory compounds that stabilize the FLuc protein will give an identical read-out, making it difficult to distinguish compounds that are active against the target from those active against FLuc. Previous profiling work to determine the prevalence of compounds that affect FLuc enzymatic activity (PubChem AID 411) identified that ~3% of the MLSMR library (then at ~72K) inhibited FLuc. […] Since the MLSMR had grown to ~350K compounds, and since it was expected that a significant percentage of compounds found active in the miR-21 FLuc assay would be FLuc inhibitors, the library was screened for activity against FLuc using a biochemical assay of purified FLuc and KM concentrations of FLuc substrates (D-luciferin and ATP).
Chain of Luciferin 4-monooxygenase (Photinus pyralis) (P08659 whole entry, looked up): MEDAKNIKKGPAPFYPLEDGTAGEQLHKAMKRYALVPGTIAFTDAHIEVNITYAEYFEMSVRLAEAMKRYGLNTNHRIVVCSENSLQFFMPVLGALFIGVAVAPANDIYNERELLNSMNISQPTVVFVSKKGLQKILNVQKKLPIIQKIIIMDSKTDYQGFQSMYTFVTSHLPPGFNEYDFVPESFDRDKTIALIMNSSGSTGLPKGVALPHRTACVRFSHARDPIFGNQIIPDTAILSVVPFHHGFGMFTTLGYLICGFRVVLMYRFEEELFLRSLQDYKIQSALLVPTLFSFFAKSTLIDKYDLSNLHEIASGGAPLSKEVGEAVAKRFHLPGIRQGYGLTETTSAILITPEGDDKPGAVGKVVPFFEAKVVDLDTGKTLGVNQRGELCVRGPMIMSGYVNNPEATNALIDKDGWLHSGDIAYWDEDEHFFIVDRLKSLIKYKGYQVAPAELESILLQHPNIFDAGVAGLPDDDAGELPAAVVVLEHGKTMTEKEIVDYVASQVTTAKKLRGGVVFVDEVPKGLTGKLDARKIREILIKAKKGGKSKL
NCGC Assay Protocol Summary: Reagents: 50mM Tris acetate, pH 7.5; 10mM Mg acetate; 10uM D-luciferin (Sigma #L9504); 10uM ATP; 0.01% Tween-20; 0.05% BSA; 10nM P. pyralis luciferase (Sigma #L9506) Control compounds used were two known firefly luciferase inhibitors (compounds (2) and (5) in Auld et al., 2010), and DMSO. […]
`CCn1c2ccccc2c2cc(CC(N)=O)ccc21`: the Potency result is “inactive”.
The same measure for `COc1ccccc1NC(=O)c1cc(C2CC2)nc2c1c(C)nn2-c1ccc(C)cc1`: “inactive”.
Consider `Cc1ccc(C(=O)/C=C/c2c(C)nn(-c3ccccc3)c2Cl)cc1`, for which the Potency was 6.01 µM (active).
The same measure for `COc1ccc(C(C(O)C(=O)c2c[nH]c3ccccc23)N2CCN(c3ccccc3)CC2)cc1` (configuration not stated): “inactive”; for `CCOC(=O)c1ccc(NC(=O)Cn2cc(S(=O)(=O)Cc3ccccc3F)c3ccccc32)cc1`: “inactive”.
In the case of `Cc1ccc(Nc2c(-c3ccc(C)cc3)nc3cnccn23)cc1` it was “inactive”; in that of `Cc1ccc(C(=O)COC(=O)CCN2C(=O)C3C4CCC(C4)C3C2=O)cc1C` (configuration not stated), 10.7 µM (active).
Regarding `O=C(Nc1ccc(Br)cn1)c1ccc([N+](=O)[O-])cc1Cl`, the Potency is 13.5 µM (active).
Turning to `O=[N+]([O-])c1ccc2c(c1)C(N1CCOCC1)/C(=C/C1(O)CCCCC1)O2` (configuration not stated), the Potency result is “inactive”.
`O=C(Cc1nn[nH]n1)NCCC1=CCCCC1`: the Potency entry is “inactive”.
With `O=C(c1ccc(Cl)cc1)n1nc(-c2cccnc2)nc1NCc1ccc(F)cc1`, the Potency entry is “inactive”.
On to `COc1ccc(NC(=O)N2CCCC2C(=O)NCc2ccccc2Cl)cc1` (configuration not stated), for which the Potency entry was “inactive”.
As for `O=C(CN1CCCCCC1)Nc1c(Cl)cc(Cl)cc1Cl`, the Potency is 15.1 µM (active).
For `CCOc1cc(/C=C2/C(=N)N3OC(C)=CC3=NC2=O)ccc1OC`, the Potency entry is “inactive”.
Regarding `O=C(c1ccc(F)cc1)N1CCCC(c2nc(-c3cccs3)no2)C1` (configuration not stated), the Potency entry is “inactive”.
Turning to `CCCC(=O)Nc1nc2ccc(NC(=O)c3c(F)c(F)c(OC)c(F)c3F)cc2s1`, the Potency entry is “inactive”.
The same measure for `Cc1ccn2c(=O)c(C(=O)NCCC3=CCCCC3)c(O)nc2c1`: “inactive”; for `CCCN(CCC)C(=O)C1CCCN(c2ncnc3c2nc2n3CCCCC2)C1` (configuration not stated): “inactive”.
In the case of `Cc1ccc(CNC(=O)CCc2c(C)nc3nc(CNC(=O)OC(C)(C)C)nn3c2C)cc1` it was “inactive”; in that of `C=CCN1CCN(C(=O)CCCc2ccccc2)CC1`, 2.13 µM (active); in that of `CN1CCN(/N=C2/C(=O)Nc3ccc([N+](=O)[O-])cc32)CC1`, “inactive”.
The same measure for `Cc1ccc(C2=Nc3c(ccc4ccccc34)C(c3ccncc3)=NN2)cc1`: “inactive”; for `Cc1ccc(NC(=O)CN2c3ccccc3S(=O)(=O)c3ccccc32)cc1F`: “inactive”.
For the molecule `Cn1c(SCC(=O)Nc2ccc(Br)cc2F)nnc1-c1ccco1`, the Potency entry is “inactive”.
Turning to `CCOc1ccc(NC(=O)COC(=O)C2CCC(=O)N2)c([N+](=O)[O-])c1` (configuration not stated), the Potency entry is “inactive”.
As for `Cc1ccc(C(=O)OCC(=O)NCc2cc(C)c(O)c(C)c2)cc1S(=O)(=O)N1CCCCC1`, the Potency entry was “inactive”.
Take `Cc1ccc(-n2c3nc(=O)[nH]c(=O)c-3cc3c(Cl)cccc32)cc1`: the Potency result was “inactive”.
With `Cc1cccc(NC(=O)c2ccc([N+](=O)[O-])o2)c1`, the Potency result is “inactive”.
As for `COc1cccc(Cn2cc(/C=N/NC(=O)c3cc(O)cc(O)c3)c3ccccc32)c1`, the Potency is 26.9 µM (active).
In the case of `O=C(NCC12CC3CC(CC(C3)C1)C2)c1cc2nc(-c3ccccc3)cc(C(F)(F)F)n2n1` it was “inactive”; in that of `Cc1ccc(S(=O)(=O)NCCC(=O)Nc2cccc(S(N)(=O)=O)c2)cc1C`, “inactive”.
Take `Cc1ccc(OC(=O)c2c(C)nn(-c3ccccc3)c2C)cc1`: the Potency was 13.5 µM (active).
Turning to `C/C(Cc1ccccc1)=N\NC(=O)CNC(=O)c1ccc2c(c1)OCCO2`, the Potency entry was “inactive”.
For the molecule `Cc1ccc(OCc2cc(C(=O)N(C)CCc3ccccc3)no2)cc1C`, the Potency was 23.9 µM (active).
As for `COc1cccc(C(=O)Nc2cccnc2)c1OC`, the Potency result is “inactive”.
Consider `COc1cccc(CNC(=O)C(=O)NCC(c2cccs2)S(=O)(=O)c2ccccc2)c1` (configuration not stated), for which the Potency result is “inactive”.
`CCOC(=O)c1cc2c(=O)n3ccccc3nc2n(CCCOC)c1=NC(=O)C(C)(C)Oc1ccc(Cl)cc1`: the Potency entry is “inactive”.
With `COc1ccccc1Oc1ccc(N/C=C2/CCCC2=O)cc1`, the Potency result is “inactive”.
The same measure for `Cc1cccc(C)c1OCCN1CCOCC1`: “inactive”; for `O=C(c1ccccc1F)N1CCC(c2nc3c(nnn3Cc3cccc(F)c3)c(=O)[nH]2)CC1`: “inactive”; for `CS(=O)(=O)Nc1ccc(C(=O)N2CCCC2)cc1`: “inactive”.
Consider `CCOC(=O)C1C(=O)NC(N2CCN(c3ccccc3)CC2)=NC1c1ccco1` (configuration not stated), for which the Potency entry was “inactive”.
In the case of `Cc1ccc2oc3c(c(=O)c2c1)C(c1ccc([N+](=O)[O-])cc1)N(CCCN1CCOCC1)C3=O` (configuration not stated) it was “inactive”; in that of `Cc1nn(C)cc1S(=O)(=O)N1CCN(c2ccc(F)cc2)CC1`, “inactive”; in that of `Fc1cccc(Cl)c1CSc1ccc(-c2ccco2)nn1`, 13.5 µM (active).
Turning to `O=C(Nc1ccon1)c1cccc(Cl)c1`, the Potency entry was “inactive”.
Regarding `CCOc1ccc(NCCC(=O)c2ccc3c(c2)OCO3)cc1`, the Potency was 21.3 µM (active).
Regarding `Cc1oc2ncnc(N3CCOCC3)c2c1C(=O)NCCc1ccccc1`, the Potency result is “inactive”.
With `CCCn1c(NCc2ccc(N(CC)CC)cc2)nc2ccccc21`, the Potency entry is “inactive”.
For `COc1ccccc1N1CCN(c2ncnc3onc(-c4cccc(Cl)c4)c23)CC1`, the Potency entry is “inactive”.
In the case of `CN(CC#CCC(c1ccccc1)c1ccccc1)C(C)(C)C` it was “inactive”; in that of `COc1ccc(OC)c(S(=O)(=O)Nc2cccc(-c3ccc4nncn4n3)c2)c1`, “inactive”.
